# Assay results as given in PubChem BioAssay AID1038 (National Center for Advancing Translational Sciences (NCATS), 2008).
# Inconclusive results are not listed. Activity calls are given as the source filed them. Calls follow the shape of the full dose curve.
# Experiment: Normal 1 Cell Viability Secondary Assay for qHTS Assay for Epigenetic Modulators
# Settings: Normal 1 bronchial epithelial viability, MTS, 4 d
# Description: NIH Molecular Libraries Screening Centers Network [MLSCN] NIH Chemical Genomics Center [NCGC] MLSCN Grant: 1 X01 MH079860-01 Assay Provider: Elisabeth D. Martinez, University of Texas SW Medical Center NCGC Assay Overview: This secondary assay characterizes selected actives identified in the qHTS of the Locus Derepression (LDR) assay (PubChem AID 597). The LDR assay detects the derepression of a GFP reporter that is stably integrated in a region of the genome of murine c127i mammary cells that is presumably silenced. Compounds that cause derepression of the locus to express GFP are identified by enumerating GFP positive cells using a laser-scanning microplate cytometer. […] Normal 1 cell viability was measured using Cell Titer 96 AQueous One (Promega), an assay which detects the ability of metabolically active cells to reduce a tetrazolium salt substrate (MTS), into a soluble formazan product that can be measured by colorimetry.
# NCGC Assay Protocol Summary Normal 1 cells were plated in 96-well flat bottom tissue culture dishes (Corning) and grown overnight at 37 C and 5% CO2, then treated with compounds, incubated 4 days, and assayed for viability using the Cell Titer 96 AQueous One kit (Promega) according to the manufacturer's protocol. Absorbance at 490 nm and 650 nm (reference) was measured by a Spectra Max (Molecular Devices). […]
smiles,measurement,value
CN1CSC(=S)N(C)C1,outcome,inactive
